# Data taken from publication PMC7862700, “An all-to-all approach to the identification of sequence-specific readers for epigenetic DNA modifications on cytosine”.
# Legend:
# Experiment in all cases: DAPPL (digital affinity profiling via proximity ligation, sequencing); 10 mM Tris-HCl pH 7.5, 50 mM NaCl, 1 mM DTT, 4% glycerol, room temperature, 30 min; GST-TFs on glutathione beads, 16-mer random dsDNA library, 0.1% formaldehyde crosslink after washing; high values mean tight binding
# Conditions in all cases: protein: recombinant; tags: N-terminal GST; dsDNA, one strand shown
# FLI1 = molecular target: T1, FLI1 (Homo sapiens, UniProt Q01543 1-452)
# T1 sequence: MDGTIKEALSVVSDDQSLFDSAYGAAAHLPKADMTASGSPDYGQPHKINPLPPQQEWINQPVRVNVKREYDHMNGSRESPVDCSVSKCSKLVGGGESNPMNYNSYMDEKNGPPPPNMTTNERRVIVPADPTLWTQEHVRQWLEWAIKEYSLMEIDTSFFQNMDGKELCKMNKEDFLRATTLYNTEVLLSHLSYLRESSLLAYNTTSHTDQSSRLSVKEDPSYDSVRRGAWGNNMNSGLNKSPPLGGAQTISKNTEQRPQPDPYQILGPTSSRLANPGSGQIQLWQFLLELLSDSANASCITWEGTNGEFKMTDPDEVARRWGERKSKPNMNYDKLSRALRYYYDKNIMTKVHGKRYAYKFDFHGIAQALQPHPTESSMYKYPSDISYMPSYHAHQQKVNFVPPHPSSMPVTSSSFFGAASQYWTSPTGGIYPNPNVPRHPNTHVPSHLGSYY
# Method in brief: (§1)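 Yeast served to express human transcription factors as GST fusions, which were then captured on glutathione beads and labelled with DNA barcodes. Pooled with a tag-only sample, they were incubated with 200 nmole of a 16-mer random double-stranded DNA library for 30 min at room temperature in Tris/NaCl/DTT/glycerol buffer, washed, crosslinked with 0.1% formaldehyde, ligated by proximity, amplified by PCR and sequenced. Dividing each hexamer's read frequency for a factor by its frequency for the tag-only sample gives the binding signal.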
# ELK1 = molecular target: T2, ELK1 (Homo sapiens, UniProt P19419 1-428)
# T2 sequence: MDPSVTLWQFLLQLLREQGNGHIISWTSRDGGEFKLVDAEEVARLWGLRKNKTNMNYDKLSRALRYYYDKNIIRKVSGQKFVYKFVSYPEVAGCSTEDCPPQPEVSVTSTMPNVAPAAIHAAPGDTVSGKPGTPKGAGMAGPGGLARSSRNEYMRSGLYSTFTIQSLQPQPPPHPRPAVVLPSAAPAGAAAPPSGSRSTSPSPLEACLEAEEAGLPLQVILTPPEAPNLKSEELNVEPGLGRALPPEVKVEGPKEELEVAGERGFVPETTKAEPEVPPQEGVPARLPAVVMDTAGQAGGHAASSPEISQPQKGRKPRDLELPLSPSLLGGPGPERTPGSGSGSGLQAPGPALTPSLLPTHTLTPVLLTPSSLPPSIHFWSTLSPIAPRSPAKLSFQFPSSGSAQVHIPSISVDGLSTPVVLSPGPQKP
# Method in brief: as §1
# GABPA = molecular target: T3, GABPA (Homo sapiens, UniProt Q06546 1-454)
# T3 sequence: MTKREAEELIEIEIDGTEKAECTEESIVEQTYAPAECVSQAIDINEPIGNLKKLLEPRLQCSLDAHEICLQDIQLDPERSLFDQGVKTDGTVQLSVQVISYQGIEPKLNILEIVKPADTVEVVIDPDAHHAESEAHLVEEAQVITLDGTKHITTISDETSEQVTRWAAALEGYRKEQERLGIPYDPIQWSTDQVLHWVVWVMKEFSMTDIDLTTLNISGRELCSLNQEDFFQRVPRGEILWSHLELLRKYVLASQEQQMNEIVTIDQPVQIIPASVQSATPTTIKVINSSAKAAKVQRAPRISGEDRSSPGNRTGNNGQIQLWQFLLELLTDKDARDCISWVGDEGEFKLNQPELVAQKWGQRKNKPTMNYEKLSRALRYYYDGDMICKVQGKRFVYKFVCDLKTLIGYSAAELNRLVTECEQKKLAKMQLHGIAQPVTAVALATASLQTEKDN
# Method in brief: as §1
# ERG = molecular target: T4, ERG (Homo sapiens, UniProt P11308 1-479)
# T4 sequence: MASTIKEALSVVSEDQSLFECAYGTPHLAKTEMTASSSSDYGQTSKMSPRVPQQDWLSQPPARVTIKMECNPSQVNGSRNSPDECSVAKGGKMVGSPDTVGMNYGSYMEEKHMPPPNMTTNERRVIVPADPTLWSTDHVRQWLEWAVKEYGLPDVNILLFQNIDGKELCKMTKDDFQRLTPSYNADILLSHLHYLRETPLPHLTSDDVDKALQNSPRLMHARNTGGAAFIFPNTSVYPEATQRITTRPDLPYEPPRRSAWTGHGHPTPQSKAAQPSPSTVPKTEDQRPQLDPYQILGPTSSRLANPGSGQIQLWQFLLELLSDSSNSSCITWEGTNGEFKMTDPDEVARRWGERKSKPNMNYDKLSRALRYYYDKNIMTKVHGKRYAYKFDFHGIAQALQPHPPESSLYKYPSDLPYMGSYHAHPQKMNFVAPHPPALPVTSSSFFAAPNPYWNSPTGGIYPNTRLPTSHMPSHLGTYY
# Method in brief: as §1
# ELF1 = ELF1 (Homo sapiens, UniProt P32519 1-619)
# Method in brief: as §1
# EHF = molecular target: T5, EHF (Homo sapiens, UniProt Q9NZC4 1-300)
# T5 sequence: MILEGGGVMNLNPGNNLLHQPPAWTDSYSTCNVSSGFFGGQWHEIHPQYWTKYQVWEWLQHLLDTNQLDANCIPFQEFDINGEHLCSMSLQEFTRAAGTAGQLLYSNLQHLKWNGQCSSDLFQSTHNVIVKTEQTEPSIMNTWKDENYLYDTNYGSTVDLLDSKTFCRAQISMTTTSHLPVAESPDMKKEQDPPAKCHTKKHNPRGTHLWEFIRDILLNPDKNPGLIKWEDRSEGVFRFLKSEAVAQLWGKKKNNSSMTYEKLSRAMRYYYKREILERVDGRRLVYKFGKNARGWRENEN
# Method in brief: as §1
# SPI1 = SPI1 (Homo sapiens, UniProt P17947 1-270)
# Method in brief: as §1
# SPIB = SPIB (Homo sapiens, UniProt Q01892 1-262)
# Method in brief: as §1
# ELK3 = molecular target: T6, ELK3 (Homo sapiens, UniProt P41970 1-407)
# T6 sequence: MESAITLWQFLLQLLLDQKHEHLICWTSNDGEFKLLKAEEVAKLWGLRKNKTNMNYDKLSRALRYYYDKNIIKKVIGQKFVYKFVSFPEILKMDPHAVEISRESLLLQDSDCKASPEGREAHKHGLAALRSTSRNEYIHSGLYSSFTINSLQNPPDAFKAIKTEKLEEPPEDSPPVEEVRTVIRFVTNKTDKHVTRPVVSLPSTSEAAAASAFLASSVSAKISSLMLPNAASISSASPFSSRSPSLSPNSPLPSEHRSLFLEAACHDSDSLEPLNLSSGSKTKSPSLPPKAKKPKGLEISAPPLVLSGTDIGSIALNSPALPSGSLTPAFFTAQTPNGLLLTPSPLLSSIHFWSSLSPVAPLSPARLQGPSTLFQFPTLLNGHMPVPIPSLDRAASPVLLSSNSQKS
# Method in brief: as §1
# FEV = molecular target: T7, FEV (Homo sapiens, UniProt Q99581 1-238)
# T7 sequence: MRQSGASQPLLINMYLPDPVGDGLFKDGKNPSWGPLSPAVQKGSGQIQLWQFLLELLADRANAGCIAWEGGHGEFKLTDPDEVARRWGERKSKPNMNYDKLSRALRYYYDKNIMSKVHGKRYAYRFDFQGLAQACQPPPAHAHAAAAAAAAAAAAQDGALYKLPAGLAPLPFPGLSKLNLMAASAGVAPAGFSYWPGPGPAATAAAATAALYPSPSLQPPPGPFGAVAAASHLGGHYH
# Method in brief: as §1
# ETV5 = ETV5 (Homo sapiens, UniProt P41161 1-510)
# Method in brief: as §1
# SPIC = molecular target: T8, SPIC (Homo sapiens, UniProt Q8N5J4 1-248)
# T8 sequence: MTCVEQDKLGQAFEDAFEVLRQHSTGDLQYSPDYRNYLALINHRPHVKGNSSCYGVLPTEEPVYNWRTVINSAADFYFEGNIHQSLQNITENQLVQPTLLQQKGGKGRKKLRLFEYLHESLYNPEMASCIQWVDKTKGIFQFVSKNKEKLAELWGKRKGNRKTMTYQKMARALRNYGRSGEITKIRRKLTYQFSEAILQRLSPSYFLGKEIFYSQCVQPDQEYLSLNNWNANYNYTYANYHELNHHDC
# Method in brief: as §1
# ELF4 = ELF4 (Homo sapiens, UniProt Q99607 1-663)
# Method in brief: as §1
# ELK4 = molecular target: T9, ELK4 (Homo sapiens, UniProt P28324-2 1-405)
# T9 sequence: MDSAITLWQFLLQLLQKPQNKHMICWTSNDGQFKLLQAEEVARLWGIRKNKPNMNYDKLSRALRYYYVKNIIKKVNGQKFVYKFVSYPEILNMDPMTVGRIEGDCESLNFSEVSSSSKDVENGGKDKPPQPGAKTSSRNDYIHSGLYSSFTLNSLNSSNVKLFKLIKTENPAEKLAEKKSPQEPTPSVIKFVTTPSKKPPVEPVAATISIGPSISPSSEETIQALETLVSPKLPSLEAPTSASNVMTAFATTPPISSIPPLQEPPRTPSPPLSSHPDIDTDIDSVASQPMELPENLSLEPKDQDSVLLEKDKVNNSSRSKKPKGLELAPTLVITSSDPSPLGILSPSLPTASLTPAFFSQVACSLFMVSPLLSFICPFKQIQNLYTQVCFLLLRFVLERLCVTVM
# Method in brief: as §1
# ETV2 = molecular target: T10, ETV2 (Homo sapiens, UniProt O00321 1-342)
# T10 sequence: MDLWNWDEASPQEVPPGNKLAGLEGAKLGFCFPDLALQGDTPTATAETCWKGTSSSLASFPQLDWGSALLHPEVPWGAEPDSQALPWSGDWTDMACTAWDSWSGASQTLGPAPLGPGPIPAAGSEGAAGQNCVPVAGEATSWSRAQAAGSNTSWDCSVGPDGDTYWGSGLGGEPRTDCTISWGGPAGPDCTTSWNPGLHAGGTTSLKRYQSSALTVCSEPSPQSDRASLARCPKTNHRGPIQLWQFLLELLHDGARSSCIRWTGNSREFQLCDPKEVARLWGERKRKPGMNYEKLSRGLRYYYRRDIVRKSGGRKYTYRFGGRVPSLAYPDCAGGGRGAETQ
# Method in brief: as §1
# ELF3 = molecular target: T11, ELF3 (Homo sapiens, UniProt P78545 1-371)
# T11 sequence: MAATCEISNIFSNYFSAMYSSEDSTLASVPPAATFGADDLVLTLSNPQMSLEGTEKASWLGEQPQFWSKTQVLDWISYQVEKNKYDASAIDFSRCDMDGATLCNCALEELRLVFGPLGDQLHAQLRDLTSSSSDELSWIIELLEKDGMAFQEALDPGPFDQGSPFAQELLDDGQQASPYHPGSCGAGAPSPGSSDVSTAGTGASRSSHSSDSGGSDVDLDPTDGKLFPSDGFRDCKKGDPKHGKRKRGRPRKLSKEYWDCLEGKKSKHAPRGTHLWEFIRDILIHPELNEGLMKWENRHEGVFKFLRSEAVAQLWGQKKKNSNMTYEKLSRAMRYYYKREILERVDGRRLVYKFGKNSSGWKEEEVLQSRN
# Method in brief: as §1
# ETV1 = ETV1 (Homo sapiens, UniProt P50549 1-477)
# Method in brief: as §1
# Chain of ELF4 (Q99607 whole entry): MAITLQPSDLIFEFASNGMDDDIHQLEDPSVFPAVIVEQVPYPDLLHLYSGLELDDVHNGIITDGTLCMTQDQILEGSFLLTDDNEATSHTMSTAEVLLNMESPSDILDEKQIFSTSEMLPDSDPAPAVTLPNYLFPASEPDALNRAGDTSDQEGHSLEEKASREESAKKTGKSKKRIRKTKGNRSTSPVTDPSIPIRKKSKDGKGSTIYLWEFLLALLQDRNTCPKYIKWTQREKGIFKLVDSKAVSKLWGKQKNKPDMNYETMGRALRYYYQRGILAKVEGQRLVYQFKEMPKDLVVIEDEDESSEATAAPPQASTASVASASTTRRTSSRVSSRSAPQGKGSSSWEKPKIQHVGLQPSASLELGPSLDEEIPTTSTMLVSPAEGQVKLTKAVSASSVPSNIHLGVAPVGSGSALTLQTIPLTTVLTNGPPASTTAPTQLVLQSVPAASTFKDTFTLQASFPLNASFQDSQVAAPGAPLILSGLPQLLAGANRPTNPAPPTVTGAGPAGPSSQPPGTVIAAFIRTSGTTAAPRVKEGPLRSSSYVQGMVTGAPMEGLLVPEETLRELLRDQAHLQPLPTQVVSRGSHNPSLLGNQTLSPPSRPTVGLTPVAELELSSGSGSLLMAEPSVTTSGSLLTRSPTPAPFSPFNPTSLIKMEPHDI
# Chain of SPIB (Q01892 whole entry): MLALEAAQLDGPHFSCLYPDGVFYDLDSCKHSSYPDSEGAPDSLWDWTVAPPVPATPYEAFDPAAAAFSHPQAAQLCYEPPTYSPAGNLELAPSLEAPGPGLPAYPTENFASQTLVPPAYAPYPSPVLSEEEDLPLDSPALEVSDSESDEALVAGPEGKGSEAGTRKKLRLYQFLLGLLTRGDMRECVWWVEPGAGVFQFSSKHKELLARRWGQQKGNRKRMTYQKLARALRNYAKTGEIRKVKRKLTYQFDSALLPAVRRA
# Chain of ETV1 (P50549 whole entry): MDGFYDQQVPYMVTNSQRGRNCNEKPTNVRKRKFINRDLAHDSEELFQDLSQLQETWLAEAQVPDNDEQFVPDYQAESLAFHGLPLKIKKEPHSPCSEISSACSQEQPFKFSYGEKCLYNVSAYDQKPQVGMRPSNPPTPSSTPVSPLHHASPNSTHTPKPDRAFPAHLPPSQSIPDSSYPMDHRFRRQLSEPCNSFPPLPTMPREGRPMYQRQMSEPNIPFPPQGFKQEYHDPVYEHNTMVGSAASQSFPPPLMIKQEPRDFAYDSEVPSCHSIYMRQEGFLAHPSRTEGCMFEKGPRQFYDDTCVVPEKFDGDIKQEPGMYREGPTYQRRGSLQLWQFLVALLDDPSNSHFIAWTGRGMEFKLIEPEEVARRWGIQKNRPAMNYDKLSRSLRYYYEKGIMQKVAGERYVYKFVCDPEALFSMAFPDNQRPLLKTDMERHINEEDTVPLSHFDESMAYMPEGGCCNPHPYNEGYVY
# Chain of ETV5 (P41161 whole entry): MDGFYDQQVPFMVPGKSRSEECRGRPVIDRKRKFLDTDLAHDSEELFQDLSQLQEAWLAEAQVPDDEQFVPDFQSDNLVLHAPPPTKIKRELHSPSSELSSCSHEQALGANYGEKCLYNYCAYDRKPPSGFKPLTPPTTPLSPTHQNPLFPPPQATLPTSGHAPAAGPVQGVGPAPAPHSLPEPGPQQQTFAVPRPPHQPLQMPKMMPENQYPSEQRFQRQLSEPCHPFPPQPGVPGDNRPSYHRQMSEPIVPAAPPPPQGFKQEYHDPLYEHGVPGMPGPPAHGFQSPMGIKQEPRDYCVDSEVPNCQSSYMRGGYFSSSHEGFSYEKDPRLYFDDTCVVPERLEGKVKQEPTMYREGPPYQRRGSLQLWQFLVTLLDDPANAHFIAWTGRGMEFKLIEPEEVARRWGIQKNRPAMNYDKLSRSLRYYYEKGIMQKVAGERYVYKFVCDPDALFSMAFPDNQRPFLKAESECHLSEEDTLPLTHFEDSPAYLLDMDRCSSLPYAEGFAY
# Chain of ELF1 (P32519 whole entry): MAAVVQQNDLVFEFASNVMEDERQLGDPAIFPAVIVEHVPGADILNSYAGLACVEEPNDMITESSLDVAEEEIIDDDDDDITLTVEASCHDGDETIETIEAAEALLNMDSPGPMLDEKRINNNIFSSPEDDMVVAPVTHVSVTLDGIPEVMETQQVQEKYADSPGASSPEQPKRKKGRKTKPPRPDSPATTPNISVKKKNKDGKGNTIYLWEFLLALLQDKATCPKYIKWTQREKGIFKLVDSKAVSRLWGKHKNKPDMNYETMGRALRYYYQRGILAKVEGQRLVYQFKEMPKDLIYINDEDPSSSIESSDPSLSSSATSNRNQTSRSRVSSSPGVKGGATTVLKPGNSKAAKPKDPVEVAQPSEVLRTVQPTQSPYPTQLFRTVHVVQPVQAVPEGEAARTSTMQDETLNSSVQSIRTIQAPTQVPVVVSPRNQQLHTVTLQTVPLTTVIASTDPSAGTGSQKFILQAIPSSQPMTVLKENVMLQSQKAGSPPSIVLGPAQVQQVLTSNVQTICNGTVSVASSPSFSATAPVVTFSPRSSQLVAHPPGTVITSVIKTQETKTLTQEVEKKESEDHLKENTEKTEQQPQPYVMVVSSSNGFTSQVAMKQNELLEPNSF
sequence,measurement,setting,value
CGGTTC,binding signal,FLI1,"1.3 fold enrichment (6-mer frequency, TF over GST control)"
same,binding signal,ELK1,"1.43 fold enrichment (6-mer frequency, TF over GST control)"
same,binding signal,GABPA,"1.19 fold enrichment (6-mer frequency, TF over GST control)"
same,binding signal,ERG,"1.28 fold enrichment (6-mer frequency, TF over GST control)"
same,binding signal,ELF1,"1.27 fold enrichment (6-mer frequency, TF over GST control)"
same,binding signal,EHF,"1.27 fold enrichment (6-mer frequency, TF over GST control)"
same,binding signal,SPI1,"1.3 fold enrichment (6-mer frequency, TF over GST control)"
same,binding signal,SPIB,"1.33 fold enrichment (6-mer frequency, TF over GST control)"
same,binding signal,ELK3,"1.35 fold enrichment (6-mer frequency, TF over GST control)"
same,binding signal,FEV,"1.42 fold enrichment (6-mer frequency, TF over GST control)"
same,binding signal,ETV5,"1.31 fold enrichment (6-mer frequency, TF over GST control)"
same,binding signal,SPIC,"1.2 fold enrichment (6-mer frequency, TF over GST control)"
same,binding signal,ELF4,"1.19 fold enrichment (6-mer frequency, TF over GST control)"
same,binding signal,ELK4,"1.29 fold enrichment (6-mer frequency, TF over GST control)"
same,binding signal,ETV2,"1.39 fold enrichment (6-mer frequency, TF over GST control)"
same,binding signal,ELF3,"1.33 fold enrichment (6-mer frequency, TF over GST control)"
same,binding signal,ETV1,"1.39 fold enrichment (6-mer frequency, TF over GST control)"
CTGTCC,binding signal,FLI1,"1.34 fold enrichment (6-mer frequency, TF over GST control)"
same,binding signal,ELK1,"1.22 fold enrichment (6-mer frequency, TF over GST control)"
same,binding signal,GABPA,"1.29 fold enrichment (6-mer frequency, TF over GST control)"
same,binding signal,ERG,"1.28 fold enrichment (6-mer frequency, TF over GST control)"
same,binding signal,ELF1,"1.28 fold enrichment (6-mer frequency, TF over GST control)"
same,binding signal,EHF,"1.36 fold enrichment (6-mer frequency, TF over GST control)"
same,binding signal,SPI1,"1.25 fold enrichment (6-mer frequency, TF over GST control)"
same,binding signal,SPIB,"1.27 fold enrichment (6-mer frequency, TF over GST control)"
same,binding signal,ELK3,"1.1 fold enrichment (6-mer frequency, TF over GST control)"
same,binding signal,FEV,"1.19 fold enrichment (6-mer frequency, TF over GST control)"
same,binding signal,ETV5,"1.41 fold enrichment (6-mer frequency, TF over GST control)"
same,binding signal,SPIC,"1.13 fold enrichment (6-mer frequency, TF over GST control)"
same,binding signal,ELF4,"1.28 fold enrichment (6-mer frequency, TF over GST control)"
same,binding signal,ELK4,"1.24 fold enrichment (6-mer frequency, TF over GST control)"
same,binding signal,ETV2,"1.2 fold enrichment (6-mer frequency, TF over GST control)"
same,binding signal,ELF3,"1.17 fold enrichment (6-mer frequency, TF over GST control)"
same,binding signal,ETV1,"1.4 fold enrichment (6-mer frequency, TF over GST control)"
